ELG1 DNA repair = blocks ELG1-dependent DNA repair in HEK293T cells; HEK293T ELG1-luciferase reporter, luminescence, 16 h; DNA damage induced by 5-fluorouridine; Potency, µM (doses to about 46.1 µM), inactives show at the highest dose activity change, negative = inhibition, usual class: inhibitors; actives 2.3% (n = 330,000); also: % is scaled to controls: 0 for no effect and ±100 for the full control effect; nearly all actives have a fitted effect of over 55% in size
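In this reporter screen, reduction of luminescence relative to DMSO vehicle indicated activity. Compounds and 5-fluorouridine were added together to 2,000 cells per well, incubated for 16 hr at 37 °C, then developed with ONE-Glo.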
FLuc modulator = inhibits or activates purified firefly luciferase, miR-21 counter-screen | P08659 | purified FLuc, Km substrates, luminescence inhibition | Potency, µM (doses to about 57.5 µM), for the others: top-dose activity change, negative = inhibition, hits mostly inhibitors | actives 6.9% (n = 360,000) | AID 588342;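 also: plate controls were vehicle for no effect and reference inhibitor for full effect; nearly all actives have a fitted effect of over 55% in size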
Target sequence (P08659 whole entry, looked up): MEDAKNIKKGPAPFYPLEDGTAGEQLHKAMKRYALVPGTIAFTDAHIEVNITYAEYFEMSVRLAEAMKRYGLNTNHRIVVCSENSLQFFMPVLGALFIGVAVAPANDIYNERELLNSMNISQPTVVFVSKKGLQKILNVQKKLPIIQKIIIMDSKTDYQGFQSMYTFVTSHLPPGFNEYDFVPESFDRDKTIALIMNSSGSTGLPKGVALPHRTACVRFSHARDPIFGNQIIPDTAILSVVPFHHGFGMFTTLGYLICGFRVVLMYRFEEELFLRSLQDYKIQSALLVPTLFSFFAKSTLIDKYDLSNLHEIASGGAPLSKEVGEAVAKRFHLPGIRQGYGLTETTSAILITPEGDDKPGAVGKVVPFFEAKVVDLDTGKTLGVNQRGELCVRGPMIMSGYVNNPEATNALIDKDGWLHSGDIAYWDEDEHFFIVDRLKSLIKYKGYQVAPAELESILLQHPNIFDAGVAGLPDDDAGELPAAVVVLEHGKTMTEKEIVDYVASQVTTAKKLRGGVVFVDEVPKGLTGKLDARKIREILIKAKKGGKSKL
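Purified P. pyralis luciferase, 10 nM final, with Km-level 10 uM D-luciferin and 10 uM ATP in 50 mM Tris acetate pH 7.5, 10 mM Mg acetate, 0.01% Tween-20, 0.05% BSA; 6-point qHTS titration about 60 µM downward; luminescence read.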
SMN2 splice up = increases expression of the SMN2 splice variant; HEK293 SMN2-luciferase splicing reporter, luminescence, 30-36 h; Potency, µM (top dose mostly 46.1 µM), for the others: at the top dose activity change, positive = activation, most hits filed as activators; actives 2.8% (n = 210,000); also: % of control where 0% means no effect; nearly all actives have a fitted effect of over 55% in size
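HEK293 cells carry an SMN2 minigene-luciferase reporter in which exon 7 inclusion puts luciferase in frame. Cells were seeded at 2000 cells/well, attached for 10-12 hours, then exposed to compounds for 30-36 hours at 37C before ONE-Glo luminescence.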
Rab9 prom act = Rab9 promoter activation; AID 485297; Potency, µM (highest dose often 9.22 µM), without a hit: at the top dose activation, negative = inhibition, hits mostly activators; actives 2.8% (n = 320,000); Huh7 Rab9 promoter-luciferase reporter, luminescence, 24 h; also: % of control where 0% means no effect; nearly all actives have a fitted effect of over 60% in size
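Steps: seed 1500 Huh7 Rab9-luc cells per well, rest 2 h at 37 °C; add compound in DMSO; incubate 24 h; add luciferase reagent, 10 min ambient; read luminescence.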
ELG1 genotoxic = inducers of genotoxicity in HEK293T ELG1-luciferase cells; AID 504466; actives 1.3% (n = 330,000); Potency, µM (doses to about 46 µM), without a hit: top-dose activity change, positive = activation, actives largely listed as activators; HEK293T ELG1-luciferase reporter, luminescence, 16 h; also: % of control where 0% means no effect; nearly all actives have a fitted effect of over 60% in size
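Quantitative HTS format in 1536-well plates. HEK293T ELG1-luciferase reporter cells receive test compound and are incubated 16 hr at 37 °C, 5% CO2; ONE-Glo added, 30 min room temperature, then luminescence read.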
NPC1 prom act = NPC1 promoter activation. Huh7 NPC1 promoter luciferase reporter, 24 h. Potency, µM (top dose mostly 9.22 µM), for the others: at the highest dose activation, usual class: activators. actives 2.4% (n = 320,000). AID 485313; also: % of control where 0% means no effect; nearly all actives have a fitted effect of over 60% in size
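Compounds in DMSO were transferred onto Huh7 NPC1-luciferase reporter cells pre-incubated 2 h; after 24 h at 37 °C, Amplite reagent was dispensed and luminescence recorded 10 min later.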
An asterisk follows results filed as active; u = inconclusive; x = no result given; [ ] = another dose, or the depositor's remark. This is a sample that favours compounds with a hit; in the whole collection about 9.3% have one here. Calls follow the shape of the dose curve; as a rule, active = well fitted curve in the direction sought with a large enough effect; inconclusive = small, poorly fitted or top-dose-only effect, or another doubt; inactive = no such curve, though single readings can be large; an effect the other way counts as inactive or inconclusive. Potency is read from the fitted curve at half-maximal effect.

SMILES	ELG1 DNA repair	FLuc modulator	SMN2 splice up	Rab9 prom act	ELG1 genotoxic	NPC1 prom act
CN(/N=C/c1cccnc1)c1cnc2ccccc2n1	u	5.4µM*	11µM*	2.8µM*	u	u
C=CCNc1nc(N2CCCCC2)c(C#N)c2c1CN(Cc1ccccc1)CC2	23µM*	0%	x	2%	-18%	5%
O=c1c2cccnc2[nH]c(=S)n1CCCN1CCN(c2ccc(F)cc2)CC1	19%	-1%	7.9µM*	0%	10%	1%
CC(/C=C/c1ccccc1)=N/O	0%	u	-8%	16%	8%	13%
CC(C)c1ccc(NC(=O)CSc2ncc3c(n2)-c2ccccc2N(C)S3(=O)=O)cc1	x	-3%	x	x	x	x
CCCc1cc(C(=O)NC2CCCC2)no1	u	u	13µM*	u	10µM*	u
CN(c1ccc(O)cc1)c1nc(-c2ccccc2)cs1	u	u	u	u	u	2.2µM*
CSc1nc(-c2ccc(N(C)C)cc2)c(C#N)c(=O)n1C	u	12µM*	x	u	u	u
Cc1ccc(CCNC(=O)NC(C)(C)C)cc1	u	u	3.5µM*	u	13%	u
C/C(=N\Nc1ccc(C(=O)O)cc1)c1ccc(-n2ccnc2)cc1	u	12µM*	20µM*	4µM*	u	2.5µM*
O=C(Nc1cc(-c2ccc(F)c(F)c2)no1)c1ccccc1F	x	-12%	x	x	x	x
CCCCC(CC)CN1CN(CC(CC)CCCC)CC(C)(N)C1 (stereo unspecified)	x	x	5%	x	x	x
COc1ccc(C(=O)Nc2cccc(C(=O)O)c2)cc1S(=O)(=O)N1CCCC1	-10%	11µM*	x	u	-1%	u
O=C(N/N=C/c1sc(N2CCOCC2)nc1-c1ccccc1)c1cccc(S(=O)(=O)N2CCCC2)c1	5.2µM*	-2%	-93%	-43%	-14%	-42%
CCc1sc(Nc2cccc(C)c2C)nc1-c1cc2cccc(OC)c2oc1=O	x	4%	x	x	x	x
O=C(c1ccco1)C(O)c1ccco1 (stereo unspecified)	u	4%	x	-5%	-1%	1%
Cc1[nH]c2ccc(C(=O)N3CCCC3)cc2c1C	u	-3%	x	4%	10%	1%
C=CCn1c(C)cc(C(=O)CN2C(=O)c3ccccc3S2(=O)=O)c1C	u	1.5µM*	x	-35%	-4%	-32%
CCN1CCN(S(=O)(=O)c2ccc(C(=O)Nc3sc4c(c3C(N)=O)CCN(CC)C4)cc2)CC1	-12%	1%	x	-5%	-1%	1%
Cc1ccc2cc(CN(Cc3ccco3)C(=O)NC3CCCCC3)c(=O)[nH]c2c1C	7.3µM*	-15%	-28%	1%	-6%	-9%
CC1CCN(S(=O)(=O)c2cccc(C(=O)NC3CCS(=O)(=O)C3)c2)CC1 (stereo unspecified)	x	-4%	x	x	x	x
COc1cc(N=c2ssnc2Cl)cc(OC)c1	-24%	u	-22%	-2%	-5%	0%
Nc1ccc(C(=O)N/N=C/c2cn(Cc3ccccc3)c3ccccc23)cc1	-20%	17µM*	x	-5%	0%	-3%
COc1cccc2cc(CC(=O)c3ccc(C)cc3C)c(=O)oc12	u	11µM*	x	u	11%	u
CCC(Sc1ccccn1)C(=O)Nc1cccc([N+](=O)[O-])c1 (stereo unspecified)	10%	-1%	x	1%	-1%	1%
SMILES	ELG1 DNA repair	FLuc modulator	SMN2 splice up	Rab9 prom act	ELG1 genotoxic	NPC1 prom act
Cc1ccc(-n2c(C)cc(C(=O)COc3cccnc3[N+](=O)[O-])c2C)cc1	u	17µM*	-42%	-5%	u	-2%
O=C(CCS(=O)(=O)c1ccccc1)N1CCN(c2ccccc2)CC1	u	12µM*	x	1.6µM*	u	2.8µM*
COc1ccc(CN2CCN(C(=O)c3cccs3)CC2)c(OC)c1OC	21µM*	0%	-5%	-1%	2%	5%
COc1cc2cc(CCO)oc(=O)c2cc1OC	u	x	x	x	0%	x
COCCCNc1nc2nonc2nc1NCCSC	23µM*	1%	x	-5%	-4%	1%
O=S(=O)(c1ccc2c(c1)OCCO2)N1CCN(S(=O)(=O)c2ccccn2)CC1	11%	x	x	x	2%	x
COc1ccc(-c2cccc(C(=O)Nc3cccc(C(=O)O)c3)c2)cc1	u	12µM*	14µM*	3.2µM*	u	3.2µM*
CCCCN(C(=O)CSc1ncn[nH]1)c1c(N)n(Cc2ccccc2)c(=O)[nH]c1=O	-3%	x	x	0%	1%	-5%
Cc1cc(C)nc(N2CCCC(C(=O)Nc3nc4ccc(S(C)(=O)=O)cc4s3)C2)n1 (stereo unspecified)	16µM*	4%	-24%	-1%	-26%	-3%
C/C=C\C=C/C(=O)Nc1cccc(C2=NOC3(C2)C[C@@H](C(N)=O)N(C(=O)CCCCC)C3)c1 (stereo partly specified)	7%	13µM*	x	-5%	2%	-39%
CC12CCC(C(=O)Nc3nc4ccccc4s3)(OC1=O)C2(C)C (stereo unspecified)	u	17µM*	u	u	u	u
COc1ccc(Cl)cc1C(=O)Nc1ccc2nc3n(c(=O)c2c1)CCCC3	-5%	-14%	x	6%	-2%	-1%
COC(=O)Nc1nc2ccc(C(=O)c3ccccc3)cc2[nH]1	x	x	23%	x	x	x
COc1ccc(OCCOC(=O)c2cccs2)cc1	u	17µM*	0%	-8%[1.84 µM]	23µM*	1%
Cc1ccc(C)c(N2CCN(C(=O)c3ccc(CS(=O)(=O)c4ccccc4C)o3)CC2)c1	26µM*	0%	-48%	-28%	-24%	-9%
Cc1ccc(-n2cc(CNC(C)c3cnn(C)c3)c(-c3ccc(F)cc3)n2)cc1 (stereo unspecified)	4%	u	-11%	-7%	-11%	-1%
CCOc1ccccc1O[C@H](c1ccccc1)[C@H]1CNCCO1	19%	8%	x	0%	-16%	0%
Cc1ccc(C(=O)CSc2nc(C)cc(SCc3nnc(-c4ccccc4)o3)n2)cc1	-3%	0%	-11%	-2%	9%	-2%
Cc1ccc(Nc2nnc(-c3ccc(N4CCOCC4)c([N+](=O)[O-])c3)c3ccccc23)cc1	u	-1%	-13%	-2%	-5%	-4%
CC(C)Oc1ccc(C(=O)Nc2nc3ccccc3[nH]2)cc1	u	0.12µM*	x	u	u	u
Cc1c(Cl)cccc1NC(=O)COC(=O)c1c2c(nc3ccccc13)CCN(Cc1ccccc1)C2	13µM*	-16%	x	-2%	-7%	-9%
O=C(Cn1nnc(-c2cccc(C(F)(F)F)c2)n1)N1CCOCC1	10%	2%	-3%	5%	4%	-5%
c1cncc(-c2nc(N3CCCCCC3)c3ccccc3n2)c1	u	3%	-5%	4%	-3%	-1%

Source: PubChem (National Center for Advancing Translational Sciences (NCATS))
